Among all 1,000 compounds or so, about 270 (27%) were called active. Not all results are given here. Unmarked numbers belong to inactive results. Rule as the data show it: active = inhibition above about 14%; inactive = the rest.

Our source for the inhibition values is PubChem BioAssay AID720531 (The Scripps Research Institute Molecular Screening Center, 2013).

Methyl-CpG-binding domain protein 2 (Homo sapiens), sequence (Q9UBB5 whole entry, looked up, the tested form may be a part): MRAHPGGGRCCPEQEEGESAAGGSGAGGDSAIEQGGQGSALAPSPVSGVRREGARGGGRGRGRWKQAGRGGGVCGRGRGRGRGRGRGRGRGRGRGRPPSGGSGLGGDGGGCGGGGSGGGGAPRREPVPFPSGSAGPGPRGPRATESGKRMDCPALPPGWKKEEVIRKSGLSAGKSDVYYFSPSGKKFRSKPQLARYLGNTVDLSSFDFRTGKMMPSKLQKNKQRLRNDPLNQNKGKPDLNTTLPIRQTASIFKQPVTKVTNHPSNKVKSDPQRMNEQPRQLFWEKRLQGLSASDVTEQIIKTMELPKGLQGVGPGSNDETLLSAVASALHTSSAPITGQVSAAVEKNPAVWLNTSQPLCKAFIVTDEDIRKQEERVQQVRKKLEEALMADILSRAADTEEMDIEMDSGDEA

This assay concerns the target Methyl-CpG-binding domain protein 2 (Homo sapiens) (UniProt Q9UBB5). The assay can be described thus: inhibitors of MBD2 binding to methylated DNA, confirmation, biochemical, TR-FRET, DNA-binding domain, human (AID 720531). Conditions: TR-FRET MBD2-DBD binding to methylated oligonucleotide; at 4.4 µM; active compounds read high. (TR-FRET usually uses a lanthanide donor and a delayed reading to cut background.)
In the case of `C=CCn1c(=S)[nH]c2scc(-c3ccco3)c2c1=O`, the inhibition – broadly, the change of the read-out against control, counted positive when it falls – is 27.2% (active). Under `Cc1cccc(NC(=O)C[C@H]2CC[C@H]3[C@@H](COc4ccc(NC(=O)Nc5ccccc5)cc4C(=O)N3C)O2)c1` stands 8.99%; under `Cc1ccc(C)c(NC(=O)c2ccc(OC(=O)c3ccco3)cc2)c1`, 4.94%. Under `c1ccc2cc3c(NCCN4CCOCC4)ccnc3cc2c1` stands 25% (active); under `CCOc1ccc(N(CC(=O)NCCOc2ccccc2OC)S(=O)(=O)c2ccccc2)cc1`, 2.61%. Turning to `COC(=O)c1ccc(CSc2nncn2N)cc1`, the inhibition was 1.91%. In the case of `O=C(CC1CCCCC1)Nc1c2c(nn1-c1ccc(F)cc1)CS(=O)(=O)C2`, the inhibition was 1.28%.

In the case of `CCOC(=O)C1C(=O)OC2(CCCC2)C1C(=O)OCC` (stereo not given), the inhibition was 1.9%. Then `COC(=O)c1ccc2nc(C3CCCCC3)c(Cc3cccc(F)c3)n2c1`, with 4.72%. Under `COC(=O)c1cccc(NC(=O)c2cccc(N3C(=O)CCC3=O)c2)c1` stands 1.64%. Take `O=c1ccc2c(-c3ccccc3S(=O)(=O)O)c3ccc(O)c(O)c3oc-2c1O`: the inhibition was 94.4% (active). For the molecule `CO/N=C(/CS(=O)(=O)c1ccc(Br)cc1)c1ccc(OC)cc1`, the inhibition was 3.47%.

With `CC(C)c1nc(CNC(=O)CC2C(=O)NCCN2Cc2cccc(F)c2F)cs1` (stereo not given), the inhibition was 1.21%. Under `CCN(CC)CCOc1ccc2c(c1)C(=NNC(=O)c1ccccn1)c1cc(OCCN(CC)CC)ccc1-2` stands 112% (active); under `COc1nc(N(C)C)nc(N2CC(=O)N(CCNS(=O)(=O)c3ccc(C)cc3)C2=N)n1`, 3.06%. Then `Cc1ccc(-c2ccnc3nc(Sc4ncc(C(F)(F)F)cc4Cl)nn23)cc1`, with 3.6%; and `CCOc1ccc(-n2c(SCC(=O)Nc3ccc(OC)cc3)nc3sc4c(c3c2=O)CCN(C)C4)cc1`, with 4.44%; and `COc1ccc2[nH]c3c(C)c4cc[n+](C)cc4c(C)c3c2c1`, with 109% (active). Then `CCOc1cc(-c2noc(CCCC(=O)NC3CCCCC3)n2)ccc1OC`, with 7.12%; and `COC(=O)c1ccc2nc(-c3cccc(Br)c3)c(Cc3ccc(OC)cc3C)n2c1`, with 8.39%. Turning to `CN(C)[C@@H]1C(=O)C(C(N)=O)=C(O)[C@@]2(O)C(=O)C3=C(O)c4c(O)ccc(Cl)c4[C@@H](O)[C@H]3C[C@@H]12`, the inhibition is 0.76%. Under `CCOc1ccc(NC(=O)c2cc(C)nc3ccccc23)cc1` stands 1.13%; under `Cc1ccc(C(=O)Nc2ccc3c(c2)OCO3)cc1S(=O)(=O)N1CCCCC1`, 5.06%; under `CCOc1ccc(S(=O)(=O)N2CCC(c3ccccc3)CC2)cc1C(=O)O`, 0.33%. In the case of `C=CC1=C(C(=O)O)N2C(=O)[C@@H](NC(=O)/C(=N\OCC(=O)O)c3csc(N)n3)[C@H]2SC1`, the inhibition was 104% (active). Take `Nc1ccccc1C(=O)NC1CCCCNC1=O` (stereo not given): the inhibition was 0.65%. Under `COC(=O)c1c(NC(=O)c2ccc(S(=O)(=O)N3CCOCC3)cc2)sc2c1CCN(C(C)C)C2` stands 23.6% (active); under `C=CCN(C(=O)[C@@H](CCCC)[C@@H](O)c1ccc(Cl)cc1)c1ccccc1`, 3.23%; under `CNC(=O)C[C@H]1C(=O)N(c2ccc(OC)cc2)C[C@@H]1Cc1ccccc1`, 2.83%. `O=C(c1n[nH]c2c1CCC2)N1CCCC(Nc2cccc(F)c2)C1` (stereo not given): the inhibition is 3.32%. `Cc1ccc(Cc2cnc(N)s2)o1`: the inhibition was 2.75%. Then `COc1ccc2c(c1)c(=Cc1ccc(N(C)C)cc1)c1cc(-c3ccccc3)[n+](C)n12`, with 73% (active). As for `COc1ccc(CNC(=O)c2c[nH]c3c(OC)cc(OC)cc3c2=O)cc1`, the inhibition was 3.79%. Under `CC(=O)c1ccccc1NC(=O)COC(=O)C1COc2ccccc2O1` (stereo not given) stands -0.13%; under `COc1ccccc1C(=O)NNC(=O)CCN1C(=O)/C(=C\c2ccccc2)SC1=S`, 1.72%. In the case of `COc1ccc(-n2cc(-c3ccccc3)c3c(=S)nc[nH]c32)cc1`, the inhibition was 3.57%.

As for `C=CCN1C(=O)c2ccc(C(=O)N3CCC(C(=O)OCC)CC3)cc2C1=O`, the inhibition is 4.08%. Under `Cc1c(C=O)n(C)n(-c2ccccc2)c1=O` stands 6.3%. Then `CN(C(=O)COC(=O)c1cc(-c2ccco2)nc2ccccc12)C1CCS(=O)(=O)C1` (stereo not given), with 32.3% (active); and `COc1ccc(OCc2cc(C(=O)NCC3(C)COC3)no2)c(Cl)c1`, with -0.36%. For the molecule `CCOc1cc(N2CCOCC2)c(OCC)cc1NC(=O)c1cc(C)nc2ccccc12`, the inhibition is 2.46%. Under `CCOC(=O)c1ccc(-n2c(CCC(=O)O)ccc2-c2ccccc2)cc1` stands -0.54%. As for `Cc1cccc(CN2CCN(C3CN(Cc4cn(Cc5cc(C)cc(C)c5)nn4)S(=O)(=O)C3)CC2)c1` (stereo not given), the inhibition is 1.92%. Regarding `Brc1ccc(-c2n(-c3ccccn3)c3ccccc3[n+]2-c2ccccn2)cc1`, the inhibition is 76.4% (active). As for `CCOC(=O)c1sc(NC(=O)CCN2CCOCC2)c(C(=O)OCC)c1C`, the inhibition was 1.01%. Then `CN(C)CCNC(=O)c1ccc(Cl)c2cc3ccccc3nc12`, with 68.7% (active). Under `COC(=O)[C@]12C[C@H](CC(=O)NCCC(C)C)C(=O)N(CCc3ccc(OC)c(OC)c3)C1=C[C@H](C(C)(C)C)O[C@@H]2C` stands 2.11%; under `C=C1c2c(Cl)ccc(O)c2C(O)=C2C(=O)[C@]3(O)C(O)=C(C(N)=O)C(=O)[C@@H](N(C)C)[C@@H]3[C@@H](O)C12` (stereo not given in full), 7.25%; under `COc1ccc(COC[C@H](CC(C)C)N2CCN(C(=O)c3cccc(C(F)(F)F)c3)CCC2=O)cc1`, 5.45%. Consider `Cc1ccccc1NC(=O)CN1C(=O)N/C(=C\c2cccn2-c2cccc(C(=O)O)c2)C1=O`, for which the inhibition is 21.2% (active). On to `Cc1cc(C)c2nc3nc(C)cc(C)c3c(N)c2c1`, for which the inhibition is 45.1% (active). Under `Cc1c(NS(=O)(=O)c2cc(C(=O)NCCc3ccc(F)cc3)cc(Cl)c2Cl)c(=O)n(-c2ccccc2)n1C` stands 3.66%; under `CCOC(=O)CCP(=O)(O)C(O)(c1ccccc1)c1ccccc1`, 5.44%. In the case of `COC(=O)c1cn(C)c2ccc(S(=O)(=O)N3CC(C)CC(C)C3)cc2c1=O` (stereo not given), the inhibition is 6.67%. Regarding `CC(C)Oc1ccc(C2NC(=O)NC2=O)cc1` (stereo not given), the inhibition is 6.62%.
